The text below walks through data of PubChem BioAssay AID623892 (Vanderbilt Specialized Chemistry Center, 2012).

Values without a mark were called inactive.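 Rule for the calls: active = potentiator with a glutamate EC50 fold shift of at least 2, or antagonist at 0.5 or below; inactive = fold shift between 0.5 and 2.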

The target of this test is Metabotropic glutamate receptor 8 (Rattus norvegicus) (UniProt P70579). The experiment in a line: mGlu8 glutamate response modulation check – cell-based, rat, thallium flux, selectivity assay for mGlu4 lead optimization, profiling panel (AID 623892). The following applies: HEK cells rat mGlu8, thallium flux, at 10 µM.
Sequence of Metabotropic glutamate receptor 8 (Rattus norvegicus) (P70579 whole entry, looked up): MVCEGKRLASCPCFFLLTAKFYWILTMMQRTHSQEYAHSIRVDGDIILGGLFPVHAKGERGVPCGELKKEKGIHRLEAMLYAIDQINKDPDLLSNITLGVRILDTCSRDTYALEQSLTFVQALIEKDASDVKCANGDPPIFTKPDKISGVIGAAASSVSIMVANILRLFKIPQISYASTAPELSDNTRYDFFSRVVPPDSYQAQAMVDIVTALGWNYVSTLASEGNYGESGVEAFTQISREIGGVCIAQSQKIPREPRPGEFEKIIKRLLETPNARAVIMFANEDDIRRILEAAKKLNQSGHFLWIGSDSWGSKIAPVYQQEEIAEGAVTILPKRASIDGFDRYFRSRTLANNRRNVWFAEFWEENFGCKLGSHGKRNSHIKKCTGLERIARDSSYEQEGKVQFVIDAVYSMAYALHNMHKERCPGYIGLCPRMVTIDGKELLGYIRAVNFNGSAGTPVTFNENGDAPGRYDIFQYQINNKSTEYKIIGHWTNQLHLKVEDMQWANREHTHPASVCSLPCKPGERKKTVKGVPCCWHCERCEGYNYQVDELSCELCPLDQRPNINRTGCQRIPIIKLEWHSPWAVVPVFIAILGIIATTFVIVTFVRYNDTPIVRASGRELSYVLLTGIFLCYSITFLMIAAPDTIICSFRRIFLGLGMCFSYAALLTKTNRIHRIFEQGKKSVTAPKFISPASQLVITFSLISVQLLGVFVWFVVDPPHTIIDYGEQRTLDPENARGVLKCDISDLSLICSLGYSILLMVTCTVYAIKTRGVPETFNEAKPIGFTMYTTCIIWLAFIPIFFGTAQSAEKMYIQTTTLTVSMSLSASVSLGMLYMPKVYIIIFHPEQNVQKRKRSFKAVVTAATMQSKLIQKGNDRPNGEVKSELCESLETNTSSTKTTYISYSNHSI

On to `O=C(Nc1cccc(Cl)c1)c1ccccn1`, for which the fold shift of glutamate EC50 was 1.47.
